# In PubChem BioAssay AID1822 (The Scripps Research Institute Molecular Screening Center, 2009):
# Hit rate of the full screen: of about 290,000 compounds, about 3,500 (1.2%) were called active.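 How the source made its calls: active means inhibition above the campaign mean inhibition over all tested compounds plus 3 SD (cut at about 28% in these data); inactive means the rest.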 Only a selection was taken, and actives are over-represented in it overall.
# System: M18 aspartyl aminopeptidase (Plasmodium falciparum 3D7)
# Test: PfM18AAP inhibitors, malaria aminopeptidase, primary screen, biochemical, QFRET, recombinant enzyme (AID 1822);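 further: 0% = plate median of test compound wells and 100% = 2 mM ZnCl2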
# Conditions: H-Glu-NHMec fluorogenic cleavage, at 7.35 µM, hits give high values
row,Compound,inhibition
1,CC(C)c1c(C(=O)N/N=C/c2ccccc2C(=O)O)nnn1-c1nonc1N,2.33% (inactive)
2,NC(=O)c1c(NC(=O)CSc2nc(N)cc(=O)[nH]2)sc2c1CCCC2,8.38% (inactive)
3,Cc1ccnc(SCC(N)=O)n1,3.17% (inactive)
4,CC(C)c1nc2sc3c(c2c(=O)n1N)CC(C)(C)OC3,-0.21% (inactive)
5,Cc1ccc(OCc2n[nH]c(=S)n2-c2ccc(C)cc2)cc1,14.1% (inactive)
6,COc1ccc(C2/C(=C(/O)c3ccc4c(c3)CC(C)O4)C(=O)C(=O)N2Cc2ccncc2)cc1 (centres undefined),16.6% (inactive)
7,C=CCOc1ccccc1NC(=O)CN1C(=O)CNC1=O,-12.8% (inactive)
8,CN(c1ccc(O)cc1)c1nc(-c2cccnc2)cs1,7.5% (inactive)
9,Brc1cc(/C=N/n2cnnc2)oc1Br,13.5% (inactive)
10,Oc1ccc(C2Nc3cccc4cccc(c34)N2)cc1,31.7% (active)
11,Cc1nc(Cl)cc(N/N=C/c2ccccc2)n1,1.31% (inactive)
12,COc1ccc(OCc2n[nH]c(=S)n2N)cc1,32.5% (active)
13,CCOc1ccc(C(=O)CCN2CCOCC2)cc1,-12.6% (inactive)
14,O=C1CSC(=S)N1c1ccc(O)cc1,8.71% (inactive)
15,O=C(N/N=C/c1ccco1)c1ccc(C(=O)N/N=C/c2ccco2)o1,6.04% (inactive)
16,Oc1ccc(N=Cc2c(O)ccc3ccccc23)cc1,28.4% (active)
17,Oc1cccc(/C=N/Nc2ccc(Cl)nn2)c1O,60.9% (active)
18,CC(=O)NC(=S)NNC(=O)c1ccc(Br)cc1,10.7% (inactive)
19,O=C(CN1CCN(c2ccccc2)CC1)Nc1ccc(F)cc1,-1.61% (inactive)
20,COc1cccc2cc(-c3cc(=O)oc4cc(C)c(O)cc34)oc12,41.3% (active)
21,COc1ccc(C)cc1Nc1nc(-c2c(C)[nH]c3ccccc23)cs1,-5.8% (inactive)
22,CCOC(=O)c1cccc(NC(=O)CN2C(=O)C3CC=CCC3C2=O)c1 (centres undefined),0.39% (inactive)
23,Cc1cccc([C@@H]2[C@@H]3C(=O)N(C)C(=O)[C@@H]3[C@@H]3C(=O)Nc4ccccc4C(=O)N23)c1,-3.83% (inactive)
24,CSc1n[nH]c(=S)n1N,32.7% (active)

row,Compound,inhibition
1,CCOc1ccccc1NC(=O)NC1CCCCCCC1,-2.13% (inactive)
2,O=C(NNc1c2ccccc2nc2ccccc12)c1cc2ccccc2cc1O,1.24% (inactive)
3,COc1ccc(NC(=S)N2CCCC(CO)C2)c(OC)c1 (centres undefined),1.11% (inactive)
4,O=C(CSc1nccc(=O)[nH]1)Nc1ccc(N2CCOCC2)c(Cl)c1,2.24% (inactive)
5,O=C(NC(=S)Nc1ccc(Cl)c(C(=O)O)c1)c1cncc(Br)c1,15.9% (inactive)
6,CC(=O)Oc1ccc(-c2cccc(C(=O)N3CCCCC3)c2)cc1,0.56% (inactive)
7,CCc1ccc(NC(=O)N2CCc3ccccc3C2)cc1,-1.34% (inactive)
8,OC(c1ccc(Cl)cc1)C(CN1CCOCC1)c1ccccc1 (centres undefined),1.27% (inactive)
9,Cc1nc2ccccc2c(=O)n1Cc1ccc([N+](=O)[O-])cc1,-5.86% (inactive)
10,CCC(C)(C)NC(=O)C(c1ccc(O)cc1)N(Cc1ccco1)C(=O)CCC(=O)Nc1ccccn1 (centres undefined),-14.9% (inactive)
11,COc1cc(/C=C2/C(=O)NN(c3cccc(Cl)c3)C2=O)cc(Br)c1O,32.2% (active)
12,CCOc1cccc(/C=N/NC(=S)NCCN2CCOCC2)c1O,37.6% (active)
13,N#Cc1cccc(CN2CCC(=O)N([C@H](CO)c3ccccc3)CC2)c1,-11.8% (inactive)
14,Cc1cccc(C(=O)NNC(=O)CSc2nnc(C(C)C)n2C)c1,-1.87% (inactive)
15,O=C(O)CCn1c(Cc2ccccc2)nc2ccccc21,-1.96% (inactive)
16,Cc1ccc(CNC(=O)c2c(-c3ccccc3)noc2C)cc1,12.7% (inactive)
17,CC(C)CNC(=O)C(=O)Nc1ccc(N(C)C)cc1,5.25% (inactive)
18,COc1cccc(NC(=O)N2CCC(NC(=O)C(Cc3cccc(C)c3)NC(C)=O)CC2)c1 (centres undefined),-1.52% (inactive)
19,O=C(NNC(=O)c1ccc(Cl)cc1Cl)c1cccs1,-2.06% (inactive)
20,Oc1ccccc1N1CCN(C(=S)NCc2ccccc2)CC1,9.57% (inactive)
21,CC1CCN(C(=O)CCc2nnc3ccc(NCc4ccco4)nn23)CC1,23.2% (inactive)
22,Clc1cc(-c2ccc(/C=N/n3cnnc3)o2)ccc1Br,-0.09% (inactive)
23,S=c1[nH]nc(COc2ccccc2)n1-c1ccccc1,19.1% (inactive)
24,O=C(Nc1ccccc1)Nc1nc2ccccc2s1,-14.5% (inactive)

row,Compound,inhibition
1,Cc1cc(=O)[nH]c(SCC(N)=O)c1C#N,6.8% (inactive)
2,CCC(CC)c1nnc(NC(=O)/C=C/c2ccco2)s1,2.71% (inactive)
3,Cc1cnc(NC(=O)CSc2nnc(C)s2)s1,-8.35% (inactive)
4,COc1ccc(/C=N/Nc2nc3ccccc3o2)cc1OC,56.5% (active)
5,COc1ccc(NC(=O)c2sc3nc(C)nc(N4CCN(c5ccccn5)CC4)c3c2C)c(OC)c1,-4.65% (inactive)
6,CCN(CC)c1ccc(C(=O)NNC(=O)CCc2nc3ccccc3c(=O)[nH]2)cc1,-7.26% (inactive)
7,COc1cc(/C=N/O)ccc1OCc1ccc([N+](=O)[O-])cc1,2.23% (inactive)
8,Cn1sc(=O)c2cc(S(=O)(=O)NC3CC3)ccc21,43% (active)
9,COc1ccccc1C(=O)N(C1=NC(C)CS1)c1ccc(Cl)cc1 (centres undefined),-8.55% (inactive)
10,Cc1cc(NC(=O)CSc2nnc(Nc3ccccc3F)s2)no1,-12.2% (inactive)
11,COc1ccc(N2CCN(C(=S)Nc3ccc(S(N)(=O)=O)cc3)CC2)cc1,46.7% (active)
12,COc1c(O)ccc2c1CN1CCc3cc4c(cc3C1C2)OCO4 (centres undefined),42.2% (active)
13,COc1ccc(N2CCN(C(=O)Cn3cnc4sc(C)c(S(=O)(=O)N5CCOCC5)c4c3=O)CC2)cc1,2.52% (inactive)
14,COC(=O)c1c(NC(=O)CCCC(=O)O)sc2c1CCCCC2,29.6% (active)
15,O=C(c1ccc[nH]c1=S)N1CCN(S(=O)(=O)c2ccc(Br)cc2Cl)CC1,29.6% (active)
16,O=C(O)CCn1c(O)c(C=C2N=c3ccccc3=N2)sc1=S,37.6% (active)
17,Cc1ncc(CC(=O)n2cc(C(=O)c3cc(Cl)ccc3O)cn2)s1,29.3% (active)
18,Cc1cc(C)nc(-n2nc(C)cc2NC(=O)c2ccc(Br)o2)n1,-3.58% (inactive)
19,C#CCOc1ccc(/C=C2/C(=O)NN(c3ccccc3)C2=O)cc1OC,22% (inactive)
20,C/C(=N\NC(=O)c1ccoc1C)c1ccccc1O,31.6% (active)
21,Cc1cc(/C=C2\SC(=O)N(C)C2=O)c(C)n1-c1cccc(C(=O)O)c1,7.23% (inactive)
22,CCS(=O)(=O)C1=NSC2=NC(=O)/C(=C\c3ccc(OS(=O)(=O)c4ccccc4)cc3)C(=N)N21,5.46% (inactive)
23,NC(=O)C1CCCN(CC(=O)N2CCN(c3ccccc3)CC2)C1 (centres undefined),0.08% (inactive)
24,O=[N+]([O-])c1ccc(N2CCN(c3ccc(O)cc3)CC2)c(Cl)c1,36% (active)

row,Compound,inhibition
1,CCOC(=O)[C@H]1[C@H]2COc3cc(OC)ccc3[C@@H]2N2C(=O)N(c3ccc(Br)cc3)C(=O)[C@@]12C,8.12% (inactive)
2,COC(=O)c1cc(NS(=O)(=O)c2ccc3c(c2)c(=O)n(C)c(=O)n3C)cc(C(=O)OC)c1,7.75% (inactive)
3,CC(=O)NC(CC(=O)O)c1ccc(F)cc1 (centres undefined),4.92% (inactive)
4,COc1ccc(NC(=O)ON=C2c3ccccc3-c3ccccc32)cc1,-2.03% (inactive)
5,Cc1ccnc(NC(=O)C2CCN(S(=O)(=O)c3c(C)c(C)cc(C)c3C)CC2)c1,3.42% (inactive)
6,CC(C)(C)c1ccc(C(CC(=O)O)NS(=O)(=O)Cc2ccccc2)cc1 (centres undefined),-3.96% (inactive)
7,CC1CCN(S(=O)(=O)c2ccc3c(ccn3CC(=O)O)c2)CC1,4.44% (inactive)
8,CC(C)(C)SCCSC1=CC(=O)CC(c2ccccc2)C1 (centres undefined),-7.92% (inactive)
9,CN(C)S(=O)(=O)c1ccc(N2CCCC2)c(C(=O)Nc2cccc(F)c2)c1,-1.31% (inactive)
10,C=CCC1(CC=C)CCCN1C(=O)c1cc(COc2ccc(-n3cncn3)cc2)on1,-14.1% (inactive)
11,Cc1ccccc1OCCOc1ccc([N+](=O)[O-])cc1/C=N/n1cnnc1,6.71% (inactive)
12,Cc1nnc(SCC(=O)NC2CCCC2)s1,5.86% (inactive)
13,CSc1nnc(NC(=O)c2nc(S(=O)(=O)Cc3ccc(C)cc3)ncc2Cl)s1,-15.5% (inactive)
14,CC(C)C1N=C2c3ccccc3N=C(SCC(=O)c3ccc(O)c(O)c3)N2C1=O (centres undefined),55.1% (active)
15,CCOC(=O)c1cc(Sc2ccccc2N)cc(C(=O)OCC)n1,10.8% (inactive)
16,CC1=NN(c2ccc(Cl)c(C(=O)O)c2)C(=O)/C1=C/c1ccc(-c2ccccc2[N+](=O)[O-])o1,3.82% (inactive)
17,CCOC(=O)c1cccc(NC(=O)CCc2nnc3ccc(N4CCOCC4)nn23)c1,-1.08% (inactive)
18,N#Cc1ccccc1-n1c(N)c(C(=O)N2CCCC2)sc1=S,29.2% (active)
19,O=C(Nn1cnc2ccccc2c1=O)c1ccc([N+](=O)[O-])cc1Cl,-1.63% (inactive)
20,Cc1cc2c(C)nc(N/N=C/c3ccccc3)nc2o1,37.1% (active)
21,CCCCNC(=O)C1CCC(=O)N1CCc1ccccc1 (centres undefined),-7.08% (inactive)
22,Cc1ccc(CN(Cc2cccnc2)C(=S)Nc2cccc(Cl)c2C)cc1,-8.48% (inactive)
